# MBNL1-CUG inh – qHTS Assay for Inhibitors of MBNL1-poly(CUG) RNA binding. Muscleblind-like protein 1 (Homo sapiens), Q9NR56. TR-FRET MBNL1-His/biotin-(CUG)12 binding, 665/545 ratio. Potency, µM (series often up to 57.5 µM), most hits filed as inhibitors. hit rate 0.036% among 280,000; active means well fitted inhibition curve with a large enough effect in the signal ratio, with a control signal flat, not every such curve was filed as active; inconclusive means small, poorly fitted or top-dose-only effect, or effect the other way, or a change in a side signal; inactive means no such curve, though single readings can be large or run the other way; the % refers to the signal ratio
#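 Inhibition of protein-RNA binding appears as loss of TR-FRET between terbium anti-His antibody on MBNL1-His and streptavidin-XL665 on biotin-(CUG)12. Activity is normalized to buffer-only and uninhibited-complex controls.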
# hERG WT inh – qHTS for Inhibitors of KCHN2 3.1: Wildtype qHTS | U2OS, BacMam KCNH2, thallium flux FluxOr; active compounds read low | hit rate 0.37% among 340,000 | activity change, % at 1.84 µM | Voltage-gated inwardly rectifying potassium channel KCNH2 (Homo sapiens), Q12809 | AID 720551, 2013;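 active means maximum activity change below -70%; inconclusive means maximum activity change between -70% and -50%; inactive means maximum activity change above -50%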
# Target sequence (Q12809 whole entry, looked up): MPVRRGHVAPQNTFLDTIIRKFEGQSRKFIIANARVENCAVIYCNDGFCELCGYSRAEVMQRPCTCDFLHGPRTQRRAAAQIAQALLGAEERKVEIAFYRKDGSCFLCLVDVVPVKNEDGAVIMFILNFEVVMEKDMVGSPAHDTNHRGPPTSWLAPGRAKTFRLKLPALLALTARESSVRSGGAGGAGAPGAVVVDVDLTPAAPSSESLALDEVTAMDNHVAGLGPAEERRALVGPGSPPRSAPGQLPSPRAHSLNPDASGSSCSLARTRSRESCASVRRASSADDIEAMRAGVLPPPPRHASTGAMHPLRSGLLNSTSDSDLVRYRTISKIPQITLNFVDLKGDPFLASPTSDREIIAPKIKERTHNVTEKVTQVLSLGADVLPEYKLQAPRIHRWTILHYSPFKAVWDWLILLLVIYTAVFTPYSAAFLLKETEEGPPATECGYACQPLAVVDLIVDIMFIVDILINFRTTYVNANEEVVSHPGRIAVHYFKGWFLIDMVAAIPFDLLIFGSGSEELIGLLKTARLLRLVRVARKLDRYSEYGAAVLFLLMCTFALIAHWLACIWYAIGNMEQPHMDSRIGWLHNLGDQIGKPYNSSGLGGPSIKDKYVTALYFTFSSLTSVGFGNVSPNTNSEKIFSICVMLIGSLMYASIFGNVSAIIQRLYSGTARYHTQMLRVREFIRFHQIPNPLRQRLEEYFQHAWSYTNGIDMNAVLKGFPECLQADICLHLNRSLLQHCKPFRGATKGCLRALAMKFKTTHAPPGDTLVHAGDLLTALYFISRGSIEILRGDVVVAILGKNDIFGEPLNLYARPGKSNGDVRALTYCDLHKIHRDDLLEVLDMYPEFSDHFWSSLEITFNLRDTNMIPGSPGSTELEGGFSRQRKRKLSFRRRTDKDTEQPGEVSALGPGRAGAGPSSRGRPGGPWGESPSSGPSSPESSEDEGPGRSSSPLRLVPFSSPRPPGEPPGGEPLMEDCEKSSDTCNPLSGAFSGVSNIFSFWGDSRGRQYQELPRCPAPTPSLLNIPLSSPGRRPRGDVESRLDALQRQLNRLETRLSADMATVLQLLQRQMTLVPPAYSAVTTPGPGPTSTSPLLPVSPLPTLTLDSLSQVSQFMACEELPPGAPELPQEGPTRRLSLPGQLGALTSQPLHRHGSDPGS
#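 U2OS cells were transduced with wild-type KCNH2 virus (2.03 x 10^8 / mL) for 4 h at room temperature, then cultured overnight at 37 C. Thallium flux was read with FluxOr dye. Rate constants were normalized to DMSO controls.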
# VDR inhibitor – Inhibitors of the vitamin D receptor (VDR): qHTS; Vitamin D3 receptor (Homo sapiens), P11473; VDR-SRC2-3 peptide fluorescence polarization, 2 h; Potency, µM, actives largely listed as inhibitors; hit rate 0.93% among 400,000; AID 504847, 2011
#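 Compounds are added to VDR with labelled SRC2-3 coactivator peptide and held 2 h at room temperature. Inhibition of the VDR–peptide interaction is then read as a change in fluorescence polarization.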
# PLK1 PBD block – qHTS for Inhibitors of PLK1-PDB (polo-like kinase 1 - polo-box domain): Primary Screen; Serine/threonine-protein kinase PLK1 (Homo sapiens), P53350; Plk1 PBD binding of FITC phosphopeptide, fluorescence polarization; Potency, µM, actives largely listed as inhibitors; hit rate 2.8% among 360,000; AID 720504, 2013; further: series mostly up to about 57 µM; nearly all actives have a fitted effect of over 65% in size
# CBFb-RUNX1 inh – qHTS Assay for Compounds Blocking the Interaction Between CBF-beta and RUNX1 for the Treatment of Acute Myeloid Leukemia; Runt-related transcription factor 1 (Homo sapiens) + Core-binding factor subunit beta …; AlphaScreen CBFb-His/RUNX1-biotin binding, biochemical; Potency, µM (doses to about 59.8 µM), actives largely listed as inhibitors; 230,000 tested, under 10 active; AID 1477, 2009
#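 Inhibition was taken as any reduction in AlphaScreen signal from the CBF-beta–RUNX1 pair (His and biotin tags, 30 nM each), measured after compound (15 min) and bead (90 min) incubations at room temperature.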
# KCNH2 3.1 inh – qHTS for Inhibitors of KCHN2 3.1: Mutant qHTS. Potassium voltage-gated channel subfamily H member 2, brain isoform KCNH2 3.1 (human). U2OS KCNH2 3.1, thallium flux FluxOr; active compounds read low. activity change, % (tested at about 1.8 µM). hit rate 0.95% among 340,000. AID 720553, 2013;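 active means maximum activity change below -70%; inconclusive means maximum activity change from -70% to -50%; inactive means maximum activity change above -50%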;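 further: thallium influx rate constant from kinetic fluorescence after stimulation buffer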
#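 Thallium flux via FluxOr fluorescence (Red40 quencher, 45 min loading) in U2OS cells virally expressing the KCNH2 3.1 isoform (1.77 x 10^8 /mL virus, overnight at 37 C). Rate constants from 2-min kinetic reads post-stimulation, normalised to positive and negative controls.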
# Numbers stand for hits; – = inactive; ? = inconclusive; · = no result given; ! = a repeat was not active; [ ] = dose if it differs, or a comment. In the library only some 3.8% were active in any assay of this set; here they are far more common. Unless noted, the call rests on the fitted dose curve; in most records, active means well fitted curve in the direction sought with a large enough effect; inconclusive means small, poorly fitted or top-dose-only effect, or another doubt; inactive means no such curve, though single readings can be large; an effect the other way counts as inactive or inconclusive.
SMILES,MBNL1-CUG inh,hERG WT inh,VDR inhibitor,PLK1 PBD block,CBFb-RUNX1 inh,KCNH2 3.1 inh
c1csc(CNc2nc(-c3ccoc3)nc3ccccc23)c1,·,·,22µM,·,·,·
O=C1N=c2ccc([N+](=O)[O-])cc2=C1c1sc(=O)[nH]c1O,?,–,?,3.4µM,·,–
c1csc(C2Nc3cccc4cccc(c34)N2)c1,–,–,?,29.9µM,–,–
Cc1nn(-c2ccccc2)c(C)c1C(=O)OC(C)C(=O)Nc1ccc(C(N)=O)cc1 (stereo unspecified),·,–,–,–,·,–
Cc1ccccc1NC(=O)Cn1c(=O)n(CCC(=O)NCc2ccc3c(c2)OCO3)c(=O)c2sccc21,·,·,–,·,·,·
COc1ccc(/C=N/N2CCN(C3c4ccccc4-c4ccccc43)CC2)cc1O,–,–,–,27µM,–,–
O=C(CSc1nnc(-c2cccs2)o1)Nc1cccc(C(F)(F)F)c1,·,·,–,·,·,·
O=C(O)c1ccc(N/N=C/c2ccc(OC(=O)c3cccc(Cl)c3)cc2)cc1,–,–,–,21µM,–,–
CC1=C([N+](=O)[O-])C(c2ccc(Cl)cc2)NC(=O)N1C (stereo unspecified),?,–,?,3µM,·,–
Cc1ccc2nc(C)cc(N/N=C/c3ccccc3O)c2c1,–,–,?,–,·,–
COc1ccccc1Nc1sc(C(=O)c2ccc(C)cc2C)c(N)c1S(=O)(=O)c1ccccc1,·,·,–,·,·,·
Clc1ccc(Cl)c(-c2nn3c(Cn4cnc5ccccc54)nnc3s2)c1,·,–,–,–,·,–
O=C(NCc1ccco1)c1cc(NS(=O)(=O)c2cccc([N+](=O)[O-])c2)ccc1O,?,-152,–,–,–,-198
CC(C)c1ccc(S(=O)(=O)N2CCN(C(=S)NCc3ccco3)CC2)cc1,·,–,?,21.2µM,–,–
Cc1cccc(C)c1NC(=O)C1CCCN1S(=O)(=O)c1ccccc1 (stereo unspecified),–,–,–,–,·,–
CNC(=O)[C@]1(C(F)(F)F)C[C@H](CCC2CCCCC2)CCCO1,·,·,–,·,–,·
CCCNC(=O)N1CCCN(S(=O)(=O)c2ccc3c(ccn3CC)c2)CC1,·,·,–,·,·,·
CN1CCN(C(c2ccc(Cl)cc2)c2cc(Cl)c3cccnc3c2O)CC1 (stereo unspecified),–,–,45µM,2.4µM,·,–
NC(=O)C1CCN(C(=O)c2ccc3ncsc3c2)CC1,·,–,·,–,·,–
CCOC(=O)C1CCN(C(=O)c2nn(-c3ccc(C)cc3)c(=O)n(C)c2=O)CC1,·,·,–,·,·,·
COc1ccccc1-n1c(=O)n(C)c2c(C(N)=O)nc(-c3cc(OC)c(OC)c(OC)c3)nc21,·,·,–,·,·,·
O=C1C(Cl)=C(N2CCCCC2)C(=O)C(Cl)=C1c1cnc(N2CCCCC2)s1,–,–,?,7.5µM,·,–
Cc1ccc2c(CC(=O)NCc3ccccc3)coc2c1C,·,·,–,·,·,·
Cn1nc(C(=O)Nc2nc(-c3ccccn3)cs2)c2ccccc2c1=O,·,–,?,13µM,·,–
CCOC(=O)C1C2C=CC3(CN(Cc4cccs4)C(=O)C13)O2 (stereo unspecified),–,–,–,16.8µM,–,–
Cc1cc(O)c2c(c1)OC1(C)CCC3C(C)(C)CCCC34COC2C14 (stereo unspecified),·,·,–,·,·,·
O=C(NCCc1ccccc1)C(c1ccc(F)cc1)N(C(=O)c1csnn1)C1CC1 (stereo unspecified),–,–,–,–,·,–

# Source: PubChem
